An excerpt weighted towards active compounds, which were near 7% of everything screened.
DRD3 antagonist: qHTS of D3 Dopamine Receptor Antagonist: qHTS | hit rate 2.5% among 360,000 | D3R cells, DiscoveRx beta-arrestin luminescence, antagonist mode; stronger effect = lower value | max response, negative = inhibition, % | D(3) dopamine receptor (Homo sapiens), P35462; in the data active means max response below about -50%; inconclusive means no clear call, values can overlap the other calls; further: on the % scale 0 is the no-effect control and ±100 the full control effect
Target sequence (P35462 whole entry, looked up): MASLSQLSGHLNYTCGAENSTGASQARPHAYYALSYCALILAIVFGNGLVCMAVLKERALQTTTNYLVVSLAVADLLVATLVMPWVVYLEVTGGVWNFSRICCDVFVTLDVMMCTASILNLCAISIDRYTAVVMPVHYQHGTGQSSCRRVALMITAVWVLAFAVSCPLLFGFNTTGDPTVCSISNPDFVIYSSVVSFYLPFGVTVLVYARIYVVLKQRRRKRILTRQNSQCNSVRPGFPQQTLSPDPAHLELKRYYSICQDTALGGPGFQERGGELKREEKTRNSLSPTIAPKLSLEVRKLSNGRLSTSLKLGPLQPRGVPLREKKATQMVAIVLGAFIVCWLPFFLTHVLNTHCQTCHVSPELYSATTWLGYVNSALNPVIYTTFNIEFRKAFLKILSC
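Cells plated overnight at 1500 cells/well, then exposed to library compounds with dopamine controls for 90 minutes at 37 degrees C. DiscoveRx reagent added for 30–60 minutes at room temperature; luminescence read, quantitative HTS format.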
ATXN2 expr inh: Primary qHTS for Inhibitors of ATXN expression. hit rate 0.72% among 360,000. Potency, µM (doses to about 57 µM), inactives show top-dose activity change, negative = inhibition, usual class: inhibitors. HEK-293 ATXN2-luciferase reporter, luminescence, 24 h; further: potency means the concentration at half of the fitted maximal effect; on the % scale 0 is the no-effect control and ±100 the full control effect; nearly all actives have a fitted effect of over 55% in size
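qHTS (up to 57 uM final) was run with 24 h compound exposure of reporter cells at 37 °C. Each well was multiplexed: SteadyGlo luminescence measured ATXN2-luciferase expression after a fluorogenic Gly-Phe-AFC viability readout (25 uM final).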
D3 ag: qHTS of D3 Dopamine Receptor Agonist: qHTS; D3R DiscoveRx beta-arrestin cells, luminescence, 90 min; D(3) dopamine receptor (Homo sapiens), P35462; max activation, %; hit rate 0.58% among 410,000; in the data active means max activation above about 30%; further: 0% is about no effect
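Agonist mode: compounds and dopamine controls were applied to plated cells for 90 min at 37 degrees C after an overnight attachment at 1500 cells/well. Luminescent read-out followed 30 - 60 minutes at room temperature with DiscoveRx detection reagent.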
IL-1B inflam inh: qHTS for Inhibitors of Inflammasome Signaling: IL-1-beta AlphaLISA Primary Screen | activity change, % at 57.5 µM | THP-1 LPS/ATP IL-1B secretion, AlphaLISA, 16 h; stronger effect = lower value | hit rate 4.7% among 360,000 | AID 743279, 2014; in the data active means activity change below about -50%; inconclusive means mostly about -30% to -49%; further: on the % scale 0 is the no-effect control and ±100 the full control effect
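Secreted IL-1B measured by AlphaLISA bead assay after 16 h compound exposure of THP-1 cells; compounds (final up to 57.5 uM) added 1 h before LPS (250 ng/mL) and ATP (1.25 mM) stimulation; lower signal means less secretion.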
S2 tox: Viability Counterscreen for Primary qHTS for Inhibitors of ATXN expression; S2 cells (HEK-293 line with an ATXN2-luciferase reporter) viability, CellTiter-Fluor protease fluorescence, 24 h; Potency, µM (titrated, usually from 56.7 µM), usual class: cytotoxic; hit rate 0.49% among 400,000; further: potency means the concentration at half of the fitted maximal effect; nearly all actives have a fitted effect of over 40% in size
a7 integrin act: qHTS for Activators of Integrin-Mediated Alleviation for Muscular Dystrophy; alpha7betagal myoblasts, beta-gal FDG fluorescence, 48 h; Potency, µM (doses to about 38.3 µM), without a hit: at the top dose activation, actives largely listed as activators; hit rate 0.064% among 350,000;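 further: potency means the concentration at half of the fitted maximal effect; 100% = response of the positive control SU9516; nearly all actives have a fitted effect of over 60% in size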
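alpha7betagal+/- myoblasts (passage 13, 250/well) treated 48 h at 37C with compounds at 1:260 dilution of DMSO stock. Lysed, then beta-galactosidase activity read as FDG fluorescence (ex 480/em 540) after 30 min, with pre-read for autofluorescence.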
An asterisk follows results filed as active; i = inactive; ? = inconclusive; . = no result shown; [ ] = another dose, or the depositor's remark. Unless noted, the call rests on the fitted dose curve; in most records, active means well fitted curve in the direction sought with a large enough effect; inconclusive means small, poorly fitted or top-dose-only effect, or another doubt; inactive means no such curve, though single readings can be large; an effect the other way counts as inactive or inconclusive.

SMILES	DRD3 antagonist	ATXN2 expr inh	D3 ag	IL-1B inflam inh	S2 tox	a7 integrin act
O=C1CC(N(O)C2CC(=O)N(Cc3ccccc3)C2=O)C(=O)N1Cc1ccccc1 (stereo not drawn)	4.4	1.4%	3.0	3.8	i	-9.3%
O=C(N/N=C/c1cn(-c2ccccc2)nc1-c1ccc(F)cc1)c1ccc(Br)o1	18.7	6.8%	6.2	-55.9*	i	-10.4%
COc1cccc(OCCOc2ccccc2[N+](=O)[O-])c1	-22.9	73.0%	-7.1	?	i	-12.8%
CCOc1ccc(-c2nc(N)ncc2-c2ccc(OC)cc2)c(O)c1	-14.2	-4.2%	1.7	-8.1	i	0.0%
CC(C)(C)C(=O)Nc1cc2c3c(c1)CC(=O)N3CCC2	-12.6	.	-5.8	6.6	i	?
Cc1ccc(C(=O)NNc2cc(N3CCCC3)nc(N3CCCC3)n2)cc1	-52.3*	-3.8%	-9.2	-2.6	i	2.7%
CC(CCc1ccccc1)NC(=O)COC(=O)CC1CC2CCC1C2 (stereo not drawn)	-18.0	-0.9%	0.5	9.0	i	-15.8%
Cc1ccc(/C=N/Nc2nnc(Cl)c3ccccc23)cc1	6.2	37.1%	-7.6	-62.0*	i	-40.7%
CCOC(=O)C(=O)Nc1ccccc1C(=O)OC	10.9	.	1.2	11.4	i	0.0%
COc1ccc(OC)c(S(=O)(=O)N2CCC(C(=O)NCCc3ccc(OC)c(OC)c3)CC2)c1	-11.1	1.4%	1.7	-5.2	i	-22.0%
Cc1nnc(N2CCCC(C(=O)NCCc3ccccc3)C2)c2nn(-c3ccccc3)c(C)c12 (stereo not drawn)	.	-24.6%	5.6	.	12.6µM*	.
CCC(C(=O)OC)n1cnc2c(nnn2-c2ccccc2)c1=O (stereo not drawn)	8.1	1.0%	-0.5	13.6	i	6.5%
COc1ccc2nc(NC(=O)CN3CCN(C)CC3)sc2c1	-59.0*	6.8%	3.1	26.6	i	-13.4%
NC(COCc1ccccc1)c1csc(NC(=O)Nc2cccc(C(F)(F)F)c2)n1 (stereo not drawn)	-4.7	?	-2.1	-54.8*	.	.
O=C(CCN1CCN(c2ccccc2)CC1)N/N=C/c1ccccc1O	-67.2*	26.7µM*	-33.1	141.0	i	-6.6%
COc1ccccc1NC(=O)Nc1nc(C(N)Cc2ccc(C(F)(F)F)cc2)cs1 (stereo not drawn)	15.4	-0.7%	3.5	0.0	.	.
COCCNc1nc2ccccc2n2cnnc12	18.6	.	7.9	3.4	?	8.9%
COc1ccccc1NC(=O)CCNS(=O)(=O)c1ccc2c(c1)CC(C)N2C(=O)C1CC1 (stereo not drawn)	15.4	5.9%	-8.2	0.0	i	-15.4%
O=C(CONS(=O)(=O)c1ccc(Cl)cc1)NCCNc1ncc(C(F)(F)F)cc1Cl	11.0	0.0%	5.0	-54.9*	i	2.2%
COc1ccc(CC(=O)Nc2nc(-c3cc(OC)ccc3OC)cs2)cc1	63.5	-12.6%	12.6	-88.4*	i	38.4%
COc1cccc(-c2nc(CSCC(=O)NCCc3ccc(Cl)cc3)c(C)o2)c1	.	.	0.9	.	.	.
COc1nc2c(s1)C(=O)NCCC2	10.6	-4.0%	1.1	15.4	i	-12.2%
Cc1cc(C)nc(N2CCC(C(=O)N3CCN(c4cc(Cl)ccc4C)CC3)CC2)n1	115.4	-25.0%	64.5*	-14.8	i	-8.0%[7.66 µM]
O=C(CN1C(=O)NC2(CCCc3ccccc32)C1=O)c1ccc(Br)cc1 (stereo not drawn)	-3.3	10.7%	-4.8	-8.1	i	1.0%
Cc1nc(N/N=C/c2cccnc2)cc(N2CCOCC2)n1	0.0	.	-11.4	-64.3*	i	4.1%
SMILES	DRD3 antagonist	ATXN2 expr inh	D3 ag	IL-1B inflam inh	S2 tox	a7 integrin act
O=C(Cc1sc(-c2ccccc2)nc1-c1ccccc1)Nc1ccccc1	-11.7	-11.2%	-6.5	-17.0	i	13.8%
Cc1c(NC(=O)c2cnn3c(C(F)(F)F)cc(-c4ccco4)nc23)c(=O)n(-c2ccccc2)n1C	33.1	-1.2%	-5.5	-0.1	i	3.7%
Cc1ccc(S(=O)(=O)CC(N)=O)cc1	6.5	0.3%	2.0	27.9	i	9.2%
c1ccc(CN=C2NN=C(c3ccccc3)CS2)cc1	-11.7	19.9%	6.2	-66.8*	i	-7.7%
Cc1ccccc1-c1nc(CN(Cc2c(C)nn(C)c2C)C2CC2)c(C)o1	-7.4	-14.1%	-3.0	-75.8*	i	-20.5%
CN(C)c1ccc(/C=C/c2nc(-c3ccccc3O)n(-c3ccccc3)n2)cc1	.	-11.5%	-2.8	.	i	.
CC(=O)Nc1ccc(-c2ccnc3c2CC(C(=O)Nc2ccc(C(C)C)cc2)O3)cc1 (stereo not drawn)	-4.3	-27.2%	2.3	-23.3	i	.
Cc1cccc(Nc2ccncc2S(N)(=O)=O)c1	-4.9	-26.0%	11.9	5.3	i	0.3%
COc1ccc(C(CNC(=O)c2ccc(-c3ccccc3Cl)o2)N2CCCC2)cc1 (stereo not drawn)	-121.0*	.	-2.4	-10.6	.	-59.3%
Cc1c(OCC(=O)N[C@@H](Cc2ccccc2)C(=O)O)ccc2c3c(c(=O)oc12)CCC3	44.4	2.0%	-9.1	7.8	i	0.2%
CCCOc1ccc(CCCN=C(N)N)cc1Cl	6.2	-14.0%	-13.9	-90.2*	i	-6.4%
O=C(c1cccc(C(F)(F)F)c1)N1CCc2c([nH]c3ccccc23)C1C(F)(F)F (stereo not drawn)	-4.8	0.0%	1.2	-83.1*	?	32.2%
COc1ccc(Br)cc1CNC(=O)CCCn1c(=O)c2cccn2c2cccnc21	.	.	-12.7	.	.	.
CN1CCN(c2nc(-c3ccccc3)nc(-c3ccccc3)c2C#N)CC1	-29.0	-29.0%[11.3 µM]	-2.9	-96.1*	?	22.5%
COCC(=O)N1CCC(n2nnc3cc(F)ccc32)CC1	8.6	-0.6%	0.8	2.4	i	4.8%
CCOC(=O)C1(CC2CC2)CCN(Cc2ccc(C(=O)OC)cc2)CC1	-120.3*	.	-22.4	4.6	i	12.9%
CCc1nc2c(OCc3ccc(C(F)(F)F)cc3)cccn2c1N(C)C(=O)c1ccc(OC)cc1	?	?	-11.9	-80.6*	?	.

Assay outcomes as filed in PubChem.
